# Screening results as filed in PubChem.
# Compounds with a hit are over-represented: about 0.82% of the library has one in this group of screens.
# cardiac RTF act: cardiac RTF calcium sensitization | P19429+P45379 | IANBD-labeled TnC RTF fluorescence at EC20 calcium; 0% EC20 calcium, 100% full calcium | activation, % at 7.2 µM | 0.24% of 340,000 active;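 active means activation above the mean over all tested compounds plus 3 SD, cut at about 30% in these data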;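 further: rise in fluorescence read as greater calcium sensitivity of cardiac thin filaments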
# LANA DNA inh: blocks KSHV LANA C-terminal domain binding to DNA; MBP-C-LANA/FAM-LBS DNA binding, fluorescence polarization; inhibition, % at 9 µM; 0.078% of 340,000 active; AID 504423;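 active means highest replicate inhibition at or above 60% at 9 µM, even if other replicates fall short; inactive means all replicates below 60% inhibition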;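 further: 0% = neutral control wells and 100% = 4 µM acridine orange control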
# eLon inh: inhibitors of E. coli Lon protease; P0A9M0; purified E. coli Lon protease, fluorescence polarization; inhibition, % at 7.94 µM; 0.42% of 360,000 active; AID 602123; in the data active means inhibition above about 13%, passing the limit was not always enough;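 further: 0% = enzyme with probe and DMSO and 100% = no enzyme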
# Target sequence (P0A9M0 whole entry, looked up): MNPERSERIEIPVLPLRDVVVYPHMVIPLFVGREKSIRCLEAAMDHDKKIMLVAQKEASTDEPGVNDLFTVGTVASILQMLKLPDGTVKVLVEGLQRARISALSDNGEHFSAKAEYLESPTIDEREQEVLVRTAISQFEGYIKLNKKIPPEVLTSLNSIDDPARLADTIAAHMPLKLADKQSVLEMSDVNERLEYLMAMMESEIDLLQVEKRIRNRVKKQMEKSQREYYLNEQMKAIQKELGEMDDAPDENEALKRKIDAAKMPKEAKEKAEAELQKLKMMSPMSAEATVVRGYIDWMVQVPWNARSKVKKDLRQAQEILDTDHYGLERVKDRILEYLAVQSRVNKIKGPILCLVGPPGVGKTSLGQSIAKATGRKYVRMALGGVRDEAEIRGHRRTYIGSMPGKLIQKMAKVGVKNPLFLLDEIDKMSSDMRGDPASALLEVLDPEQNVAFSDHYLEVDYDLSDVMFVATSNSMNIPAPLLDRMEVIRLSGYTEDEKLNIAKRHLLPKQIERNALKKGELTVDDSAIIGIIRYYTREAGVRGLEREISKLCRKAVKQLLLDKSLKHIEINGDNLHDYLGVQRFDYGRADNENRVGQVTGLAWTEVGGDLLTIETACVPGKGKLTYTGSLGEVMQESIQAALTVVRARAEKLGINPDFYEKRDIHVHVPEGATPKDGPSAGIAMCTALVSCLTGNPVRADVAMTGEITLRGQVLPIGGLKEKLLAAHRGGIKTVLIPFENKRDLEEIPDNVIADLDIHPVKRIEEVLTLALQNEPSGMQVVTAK
# Cardiac RTF inh: cardiac RTF calcium desensitization; IANBD-labeled cardiac RTF, Ca2+ fluorescence; AID 493244; inhibition, % at 7.15 µM; 0.12% of 340,000 active; P19429+P45379;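 active means inhibition above the mean inhibition of all tested compounds plus 3 SD, cut at about 17% in these data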;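 further: assay run at fixed EC70 calcium of 1.6 mM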
# Keap1 Nrf2 FP: Keap1-Nrf2 (human) interaction inhibition | Q14145 | Keap1 Kelch-Nrf2 peptide fluorescence polarization, 1536-well | inhibition, % at 9.4 µM | 0.15% of 340,000 active | AID 504523; in the data active means inhibition above about 12%;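 further: human Keap1 Kelch domain with fluorescein labeled Nrf2 9mer peptide probe; 0% = neutral control wells and 100% = peptide positive control; higher means more block of Keap1 binding to Nrf2 peptide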
# E coli Lon conf: E. coli Lon inhibition confirmation; purified E. coli Lon, fluorescence polarization; inhibition, % at 7.94 µM; AID 602230; 31% of 1,400 active; shares compounds with eLon inh; in the data active means inhibition above about 16%;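 further: 0% = enzyme with probe and DMSO and 100% = no enzyme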
# Starred values were filed as active, the others as inactive; i = inactive; . = not tested or not shown; + = active, no number.
SMILES,cardiac RTF act,LANA DNA inh,eLon inh,Cardiac RTF inh,Keap1 Nrf2 FP,E coli Lon conf
NC(=S)Nc1cccc2cc3ccccc3cc12,8.2,1.2,41.6*,-9.5,-1.9,112.8*
O=C1c2cccc3cccc(c23)C(=O)N1c1ccc(O)cc1,7.6,-0.6,-2.3,-4.2,1.9,.
O=C(Nc1ccn(CCCNCc2cccc3ccccc23)c(=O)n1)OCc1ccccc1,.,.,12.7*,.,.,-8.3
COc1ccc(-n2nc3c(N4CCC(C(=O)NCc5ccccc5C)CC4)nnc(C)c3c2C)cc1,-6.6,6.6,-13.7,-8.9,-1.9,.
COc1ccc(C2(c3ccc(OC(C)=O)cc3OC(C)=O)CC(c3ccccc3)NC(=S)N2)cc1 (stereo not given),5.7,-0.4,20.6*,-1.7,-1.1,12.0
COC(=O)c1cc2c(C)cc3ccc(C)cn3c-2c1C(=O)OC,11.9,8.7,40.2*,-11.9,4.0,78.0*
CCOc1ccc(/C(O)=C2/C(=O)C(=O)N(c3ccccn3)C2c2ccc(C)cc2)c(C)c1 (stereo not given),-4.6,2.9,25.5*,0.1,0.6,-5.1
O=c1[nH]c(-[n+]2ccc3ccccc3c2)c(/C=N/N=C(\[O-])c2ccccc2)s1,3.3,0.1,43.2*,-1.9,-3.4,-2.4
CCCc1nc2ccc(Cl)cn2c1Cc1ccsc1,.,.,25.0*,.,.,6.5
O=C(NC(=S)Nc1ccc([N+](=O)[O-])cc1O)C1CCCCC1,-4.7,1.3,16.4*,-2.4,-5.1,-0.4
CC(=O)NCCC(=O)N1CCCC(N2CCN(c3cccc(Cl)c3)CC2)C1 (stereo not given),1.3,3.2,-3.2,-3.0,-4.7,.
CC(C)c1nnc(NC(=O)CCC2CCCCC2)s1,-5.0,0.1,5.3,-2.7,-1.9,.
O=C(CNS(=O)(=O)c1cccs1)NCc1ccc(F)cc1,0.8,0.1,0.8,-10.8,3.7,.
Cc1oc(/N=C/c2ccc(O)cc2O)c(C#N)c1C,1.2,8.0,14.0*,-6.4,-0.8,-169.9
CC(C)(C)NC(=S)N1CCC(C(=O)c2ccc(Cl)cc2)CC1,7.2,.,2.9,-9.0,-1.3,.
CCOc1ccccc1CN1CCNC(=O)C1CC(=O)NCc1nc(C)cs1 (stereo not given),1.9,0.1,12.2,-4.6,-6.0,.
COC(C(=O)N1CCC(CCC(=O)Nc2ccccc2)CC1)c1ccccc1 (stereo not given),-5.4,-0.7,11.3,5.2,-0.4,.
COc1ccc(-c2nc3c(C)cc(Br)cn3c2Cc2ccc(C)cc2)cc1OC,.,.,28.1*,.,.,-9.8
CCCOc1ccccc1OCC(=O)Nc1cccc(S(=O)(=O)NC2=NCCC2)c1,8.0,-0.6,5.8,-6.8,0.4,.
O=C(CSc1ccc(Br)cc1)Nc1ccccc1N1CCOCC1,-4.0,3.4,-5.5,-5.0,-3.6,.
O=C1N[C@@H](Cc2ccccc2)C(=O)N2CCCC12 (stereo not given in full),-3.5,-2.4,-5.2,-0.2,-0.5,.
COC(=O)[C@]1(Cc2ccccc2)N[C@H](CN(C)C(=O)Nc2ccc(C)cc2)[C@@H]2C(=O)N(C)C(=O)[C@@H]21,-2.6,0.6,-21.6,-3.7,3.8,.
N#CCCN(C(=O)COc1ccc(Cl)cc1Cl)c1ccccc1,4.2,-1.5,7.6,-3.9,-2.5,.
CCSc1nnc(-c2cccs2)o1,0.3,-0.4,64.7*,-2.4,-7.0,-3.2
CCCCc1nc(NCCNC(=O)c2ccccc2)c(C#N)c2c1CSC(C)(C)C2,0.6,0.5,12.4*,-13.6,-8.7,-0.9
SMILES,cardiac RTF act,LANA DNA inh,eLon inh,Cardiac RTF inh,Keap1 Nrf2 FP,E coli Lon conf
Cc1cc(Br)cn2c(Cc3ccsc3)c(C(C)(C)C)nc12,.,.,80.3*,.,.,71.4*
CCCOc1cc(N)ccc1C(=O)OCCN(CC)CC,5.2,1.4,5.6,11.9,-4.2,.
COc1ccc(NC(=O)CN(C)C(=O)c2cn(-c3ccccc3)nc2-c2cccnc2)cc1,1.4,-1.2,2.0,-11.1,-7.2,.
Cc1ccc(C(=O)NCCN(C)C)c(C)c1,7.2,-0.3,-2.7,-7.7,-0.1,.
Clc1ccc(-c2nc3ccc(Cl)cn3c2Cc2ccsc2)cc1,.,.,25.3*,.,.,2.6
CSc1ncnc2c1ncn2CCCN1CCN(c2ncccn2)CC1,.,.,-10.1,.,.,.
CN(C)/C=C1\C=C2C(=O)c3ccccc3N2C1=O,+,+,93.3*,i,+,-123.5
CCOP(=O)(OCC)C(NC(=O)c1cc([N+](=O)[O-])cc([N+](=O)[O-])c1)C(F)(F)F (stereo not given),-2.1,0.3,20.7*,-2.8,-3.8,24.4*
CCC1(c2ccccc2)NC(=O)N(CC(=O)Nc2cc(Cl)ccc2N2CCOCC2)C1=O (stereo not given),5.2,-0.8,17.2*,1.5,-3.8,-14.3
O=C(NCCc1ccccc1)c1cccc(NC(=O)C2CCCC2)c1,2.1,0.6,16.1*,-1.1,-4.1,-1.3
CCOC(=O)c1ccc(CNC(=O)CSc2nc(NC(=O)c3ccccc3)c3c(C)c(C)oc3n2)cc1,0.7,-0.2,17.1*,-1.0,-5.9,-4.3
Cc1ccc(S(=O)(=O)/N=C2/NC(=O)/C(=C/c3ccc(Br)o3)S2)cc1,6.4,0.5,-42.5,11.5,-3.3,.
Cc1cc2c(c(C)c1CCO)C(=O)[C@H](C)C2,-1.3,0.2,9.0,-7.3,-5.7,.
COCCCN1C(=O)c2ccc(C(=O)Nc3ccccc3OC)cc2C1=O,-4.2,1.3,7.8,0.1,-3.4,.
O=C(NNS(=O)(=O)c1ccc(F)cc1)c1ccc(S(=O)(=O)N2CCCCC2)cc1,5.0,-0.4,-2.1,-23.3,-4.5,.
CCC(C)(C)n1nnnc1C(C(C)C)N(Cc1cccnc1)Cc1ccco1 (stereo not given),7.7,-1.1,-5.7,-3.9,3.0,.
O=C1C=C(c2cc3ccccc3s2)C[C@@H](c2ccc(F)cc2)C1,5.3,1.2,-18.3,-14.5,-0.4,.
CCCn1c(NC(=O)CSCC(=O)Nc2cc(C)on2)nc2ccccc21,6.3,1.4,21.6*,-12.9,-1.8,-4.1
Cc1ccc(NC(=O)COC(=O)c2ccc(Br)o2)cc1S(=O)(=O)N1CCCCC1,-1.8,1.1,22.6*,-1.5,0.4,20.3*
CC(=O)Nc1cc(Cl)ccc1OS(=O)(=O)c1ccc(C)cc1,-7.3,-0.2,44.8*,-3.6,-2.6,-1.4
COc1ccccc1N1CCN(S(=O)(=O)c2c(C)[nH]c(=O)[nH]c2=O)CC1,3.1,4.2,-0.3,-10.4,-6.3,.
